Shown are actives, neighbours in structure and some others; about 4% of the full set was active somewhere.
KKLEB tox: counter-screen for CF NF-kB inhibitors: cytotoxicity. 360,000 tested, 0.36% active. KKLEB CF airway cells viability, ATPlite luminescence, overnight; stronger effect = lower value; cells stimulated with P. aeruginosa culture filtrate. activity change (cytotoxicity), % at 5 µM. AID 602141;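 active = corrected activity change at or below -50% at 5 µM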
Peg3 prom inh: inhibitors of Peg3 promoter | 360,000 tested, 1.7% active | inhibition, % at 20 µM | AID 588405 | HeLa PEG-Prom luciferase reporter, luminescence, overnight;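 active = inhibition of at least 50% at 20 µM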
TWEAK-Fn14 inh: inhibitors of TWEAK-Fn14 interaction signaling | TWEAK-stimulated Fn14 reporter cells, luciferase luminescence, 8 h | inhibition, % at 10 µM | 360,000 tested, 2% active | AID 1159606; in the data active = inhibition above about 50%
TROY signal inh: inhibitors of TROY-dependent NF-kB signaling | Q293 LMP1-TROYcd NF-kB luciferase reporter, 4 h | inhibition, % at 10 µM | 360,000 tested, 0.98% active | AID 1347056;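 active = compounds whose plate-normalised and pattern-corrected inhibition of the luciferase reporter signal at the single screening dose is 50% or more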
HIF-2a inh: blocks HIF-2a reporter activity; 786-0 RCC cells HIF-2a reporter, luciferase luminescence, overnight; inhibition, % at 18.8 µM; 360,000 tested, 0.72% active; AID 624352;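 active = inhibition of the luminescence signal of 40% or more relative to plate controls, in a single-dose primary screen at 18.75 µM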
CF NFkB block: cystic fibrosis NF-kB activation inhibition. inhibition, % at 5 µM. 360,000 tested, 0.86% active. KKLEB NF-kB-GFP reporter, PAF-induced, GFP fluorescence overnight;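 active = at least 50% inhibition at 5 µM, scaled per plate between neutral and stimulator controls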;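 also: PAF is a Pseudomonas aeruginosa culture filtrate used as stimulus; plate controls were PAF-stimulated DMSO wells for no effect and unstimulated DMSO wells for full effect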
Numbers without * were called inactive; . = no result shown.

SMILES	KKLEB tox	Peg3 prom inh	TWEAK-Fn14 inh	TROY signal inh	HIF-2a inh	CF NFkB block
O=C(O)c1cccc(NC2=C(Cl)C(=O)c3ccccc3C2=O)c1	-1	-128	60*	9	-81	-12
CCOC(=O)CCc1nc2ccccc2[nH]1	-7	-5	34	5	-31	-10
CC(C)CN1CCC1(C)C(=O)Nc1cc(-c2ccccc2)nn1C (stereo not given)	-9	6	-11	4	-13	4
Cc1ccc(NC(=S)Nc2cccc3cnccc23)cc1C	-19	-122	26	29	-144	36
O=C(/C=C/c1ccccc1)N1CCN(CC(O)COc2ccccc2)CC1 (stereo not given)	3	3	5	54*	20	7
Cc1cc(C)n(CCNS(=O)(=O)c2ccccc2)n1	-3	7	2	0	7	-2
COc1ccccc1/C=C1\SC(=S)N(CCC(=O)NNC(=O)c2ccccc2OC)C1=O	0	9	46	44	44*	-10
Fc1ccccc1Cn1nnc(-c2ccc3c(c2)OCO3)n1	-14	-313	16	53*	-160	-3
Cn1c(SCC(=O)Nc2sccc2C#N)nnc1C1CC1	-9	-12	6	-1	-5	10
Cc1ccc(N=Nc2ccc(O)c3ncccc23)cc1C	-7	-79	10	9	-179	22
CC1OC(Nc2ccc(N=Nc3ccccc3)cc2)C(O)C(O)C1O (stereo not given)	12	-168	-21	-40	-151	-25
CN(c1ccccc1)S(=O)(=O)c1ccc(NC(=O)c2ccc(-c3ccccc3)cc2)cc1	12	13	54*	36	8	-12
CCC(C)(C)c1ccc(Oc2cccc(C(=O)O)c2)cc1	-5	-209	-19	-43	25	-12
COC(=O)c1[nH]c2c(c1C)C(=O)CC(c1ccccc1)C2 (stereo not given)	-29	15	38	14	6	42
O=C(OCc1ccccc1)N1CCC2CC1c1cc(-c3cc4ccccc4o3)ccc12 (stereo not given)	-12	21	-4	2	-6	8
Clc1ccccc1OCCn1nnc2ccccc21	-12	-243	95*	-16	-255	-9
COc1ccc(-c2ccc(CN3C(CC(C)C)C(=O)N(Cc4cn(Cc5ccco5)nn4)CCS3(=O)=O)cc2)cc1OC (stereo not given)	2	-6	23	-5	10	31
Cc1cc(/C=C2\SC(=S)N(C)C2=O)c(C)n1-c1ccc(O)cc1	-4	62*	104*	82*	45*	-8
CCN(C(=O)Cn1cnc2c1c(=O)n(C)c(=O)n2C)C1CCS(=O)(=O)C1 (stereo not given)	2	-1	0	-19	3	5
Cc1ccc(NC(=O)CSc2nc3c([nH]c4ccccc43)c(=O)n2C)cc1	6	54*	-2	-15	10	2
c1csc(CNc2ncnc3ccc(-c4ccc5c(c4)OCO5)cc23)c1	-24	30	-24	15	29	27
CC(C)(Sc1ccc(CCN(CCCCC2CCCCC2)C(=O)NC2CCCCC2)cc1)C(=O)O	-16	14	-37	51*	8	-3
Cc1ccc(NC(=O)CSc2nnc3c(n2)[nH]c2ccccc23)cc1	-1	4	8	4	4	-3
Cc1cccc(C)c1-n1nnnc1C(c1cc2ccccc2o1)N1CCN(C/C=C/c2ccccc2)CC1 (stereo not given)	-26	3	34	18	4	3
CC(=O)/C(N=Nc1cc2c(c([N+](=O)[O-])c1C)C(C)(C)CC2(C)C)=C(\C)O	0	22	96*	81*	14	2
COC(=O)[C@@]12C[C@@H](CC(=O)N3CCN(C(=O)c4ccco4)CC3)C(=O)N(Cc3cccc4ccccc34)C1=CCC(C)(C)C2	.	.	.	.	6	.
Cc1cc(N)ccc1-n1nc2ccccc2n1	7	-53	-5	-19	5	-8
CC(C)(CO)NC(=O)C12CC3CC(CC(Br)(C3)C1)C2	-5	7	15	8	9	-20

High-throughput results (PubChem)
